The values below come from ChEMBL document CHEMBL4513216, “Probing the Open Global Health Chemical Diversity Library for Multistage-Active Starting Points for Next-Generation Antimalarials” (ACS Infect Dis, 2020).

Among all 68,000 compounds or so, about 2,700 (4%) showed an effect of 50% or more. Shown is part of a subset that was picked to be rich in strong results.

This experiment relates to Plasmodium berghei. The experiment can be described thus: Screen against P. berghei liver stage (PbLuc), transformed with Luciferase, at 2uM. Format: functional, HepG2. As to conditions: tested at 2 uM.
As for `Cc1nc(N2CCOCC2)nc2c1COCC21CCN(CC2CC2)C1` (stereo unspecified), the INHIBITION was -27.12%. `CCN(CC)c1ccc(NS(=O)(=O)c2cnn(C(C)C)c2)cn1`: the INHIBITION is 3.17%.

`CN1CCC(c2n[nH]c(=O)n2-c2cccc(Cl)c2)CC1`: the INHIBITION is -8.16%. The result for `Cn1ccnc1CN1CCC2(CC1)CC(N1CCCC1)c1ccccc12` (stereo unspecified) reads -11.26%; that for `CCCC(=O)NS(=O)(=O)c1ccc(C#N)c(C(F)(F)F)c1`, 4.68%.

For the compound `COC(=O)[C@H](CCSC)NC(=O)Cc1c(C)nn(-c2ccccc2)c1C`, the INHIBITION is listed as 4.89%. On to `CC(C)OCCNC(=O)C1CCC(=O)N(C2CCCC2)C1` (stereo unspecified), for which the INHIBITION was 28.95%. As for `CN(Cc1cc2n(n1)CCCN(C(=O)N1CCCC1)C2)Cc1nccs1`, the INHIBITION was -10.4%. Consider `CNC(=O)[C@H]1C[C@@H]2CN(S(=O)(=O)c3ccccc3)C[C@@H]2N1C(C)=O`, for which the INHIBITION was 5.52%. In the case of `CCN(CC)C1CCN(C(=O)NCc2nncn2CC)CC1`, the INHIBITION amounted to 55.52%. Regarding `Cc1cc(C[S+]([O-])CC(=O)Nc2c(C)cccc2C)no1` (stereo unspecified), the INHIBITION is 51.21%. As for `O=S(=O)(Cc1ccccc1CN1CC[C@H](CO)[C@H](O)C1)c1ccccc1`, the INHIBITION is 48.21%.

`COc1cc2c(cc1CN1CCc3sccc3C1C)OCCO2` (stereo unspecified): the INHIBITION is reported as 18.06%. For the compound `Cc1ccc(CN2CC[C@H]3CO[C@H](CN(C)C)[C@H]3C2)o1`, the INHIBITION is -5.44%. Take `O=S(=O)(Cc1ccccc1)NCC1CCCN(Cc2cccs2)C1` (stereo unspecified): the INHIBITION is recorded as 64.35%. Regarding `CC(C)c1cccc(CSc2nnc(CN3CCCC3=O)o2)n1`, the INHIBITION turned out to be -12.97%.

With `Cn1cc(-c2ncc3c(c2C(=O)O)CCN(Cc2ccco2)C3)cn1`, the INHIBITION came to 2.26%. With `CNC(=O)C1CCN(C(=O)c2cccn2Cc2cccs2)CC1`, the INHIBITION came to 56.67%.

`Cn1cc(C2CCCN2C(=O)CCCOCc2ccccc2)cn1` (stereo unspecified): the INHIBITION came out at -3.9%. For `CC(C)CC(C#N)NC(=O)COC1CCCCC1` (stereo unspecified), the INHIBITION was found to be 30.23%. The result for `O=C(Cc1cccs1)NCC1COCc2c(-c3ccoc3)nnn2C1` (stereo unspecified) reads 24.34%; that for `COc1cc(OC)c(CNC(=O)NCC(=O)N2CCCC2)c(OC)c1`, -19.51%.

Take `CN(Cc1ccc(N(C)C)cc1)C(=O)CS(=O)(=O)c1ccc(Cl)cc1`: the INHIBITION worked out at 9.02%.

Regarding `Cc1cc(CS(=O)(=O)NC2CCCc3ccccc32)on1` (stereo unspecified), the INHIBITION was determined as 57.34%. Under `CC(CNC1CCN(Cc2ccncc2)CC1)c1ccc(F)cc1F` (stereo unspecified) stands 26.99%; under `CCN(Cc1noc(C)n1)C(=O)CC1C(=O)NCCN1CC(C)(C)C` (stereo unspecified), 55.84%. Under `COc1ccc(CN2CCC3(CCN(c4cccnc4)C3=O)C2)cc1` (stereo unspecified) stands 0.83%.

Turning to `O=C1CCCN1Cc1nnc2n1CCN(Cc1ccccn1)CC2`, the INHIBITION was 51.26%. `CCC[C@H]1CN(CCCO)C[C@@H]1NC(=O)Cn1cc(C)cn1`: the INHIBITION was 3.97%.

Regarding `CCOCc1cccc(S(=O)(=O)Nc2ncc(C)s2)c1`, the INHIBITION worked out at 44.59%.

For the compound `CNc1cc(C2CN(Cc3coc(C)n3)CCO2)nc(C)n1` (stereo unspecified), the INHIBITION is reported as -13.51%. Take `CS(=O)(=O)Cc1ccc(Cl)cc1NCc1ccccc1F`: the INHIBITION was determined as 0.13%. As to `O=C(Cc1nc(-c2ccncc2)n[nH]1)NCCCN1CCOCC1`, the INHIBITION was 15.46%.

Regarding `O=C(c1cccc(Oc2ccccc2)c1)N1CCCC(O)(CO)CC1` (stereo unspecified), the INHIBITION came out at 53.66%. Regarding `O=C(O)CC(NC(=O)CCCc1cccs1)c1ccc(F)cc1` (stereo unspecified), the INHIBITION is 57.2%. For `CC(C)c1noc(CCC(=O)NC2CCS(=O)(=O)C2)n1` (stereo unspecified), the INHIBITION was 17.19%. In the case of `COc1ccc(C(C(=O)O)N2CCC(O)(c3cccnc3)CC2)cc1F` (stereo unspecified), the INHIBITION was -38.97%. Consider `Cc1noc(C)c1CN1CC2(CCN(C(=O)c3c[nH]cn3)C2)CC1=O` (stereo unspecified), for which the INHIBITION is listed as 47.35%. Regarding `Cc1ccc(CN(Cc2[nH]cnc2C)C2CC(C)(C)NC(C)(C)C2)o1`, the INHIBITION is given as -13%.

`Cc1ccc(C2COCCN2C(=O)c2ccc(C#N)cc2)o1` (stereo unspecified): the INHIBITION is 54.44%. The result for `CN(CCc1ccccn1)C(=O)c1cnn(-c2ccccc2F)c1N` reads 4%; that for `CCCS(=O)(=O)NC(=O)c1cc(C)n(-c2ccccc2)n1`, -1.29%; that for `CS(=O)(=O)CC1(CNc2ccc(C#N)c(C(F)(F)F)c2)CC1`, 39.25%.

As for `CC(C)CC(NC(=O)CSc1ccc(F)c(Cl)c1)C(=O)O` (stereo unspecified), the INHIBITION was 14.54%. Regarding `O=C(Nc1nc(-c2ccccc2)ns1)N1CCC(CO)CC1`, the INHIBITION is recorded as 7.72%. Under `Cc1ccc(CN2CCc3nnc(CN4CCCC4=O)n3CC2)o1` stands 47.97%; under `Cc1nc(O)cc(CCNC(=O)CN2CCCCCC2)n1`, 4.12%; under `Nc1cc2c(nn1)CCN(C(=O)c1csc(-c3ccco3)n1)C2`, 64.9%.

Take `CC(=O)N1CCC(N2CCN3C(=O)N(Cc4ccccn4)C[C@H]3C2)CC1`: the INHIBITION is 37.54%.

On to `CS(=O)(=O)NCCNC(=O)Cc1ccc(Br)s1`, for which the INHIBITION is recorded as 12.55%.

With `CCCn1cnnc1CN(C)C(=O)C1CCC(=O)N(C2CCCC2)C1` (stereo unspecified), the INHIBITION is reported as 31.35%. The result for `Cn1cnc2c1CCN(CCCOc1ccc(C#N)cc1)C2` reads 40.29%; that for `O=S(=O)(N1CCC(n2cccc2)CC1)N1CCCC1c1ccco1` (stereo unspecified), 50.59%; that for `CCn1cnnc1C1CCN(C(=O)c2cc(F)ccc2OC)CC1`, 27.5%. Consider `CC(C)N1CCC(CC(=O)N(C)C(C)c2cncs2)CC1` (stereo unspecified), for which the INHIBITION is 17.73%. In the case of `C[S+]([O-])CCNC(=O)N1CCSC2(CCCCC2)C1` (stereo unspecified), the INHIBITION was found to be -66.38%. Regarding `CNC(=O)NC(=O)CN1CCN(CC(F)(F)F)CC1(C)C`, the INHIBITION worked out at 21.03%. With `CNc1cc(C2CCCN2C(=O)CCc2ccccc2F)ccn1` (stereo unspecified), the INHIBITION was -34.8%.

Take `O=C(Nc1ccc2ncccc2c1)C1CC(=O)N(Cc2ccccn2)C1` (stereo unspecified): the INHIBITION was found to be -6.89%. On to `Cc1ncccc1CNc1ccc(OCCO)nc1`, for which the INHIBITION is 3.49%. Turning to `CC=C(C)C(=O)NS(=O)(=O)c1ccc(Cl)cn1`, the INHIBITION is listed as -40.56%. With `Nc1nnc(SCC(=O)c2cc3c(cc2Cl)NC(=O)C3)s1`, the INHIBITION is 9.42%. For `CCc1csc(C2CCCN(C(=O)c3ccc(=O)n(C)n3)C2)n1` (stereo unspecified), the INHIBITION worked out at 26.51%. On to `CCn1cc(CN2CCN(CC(O)c3ccc(C)cc3C)CC2)c(C)n1` (stereo unspecified), for which the INHIBITION is recorded as 54.9%. In the case of `O=C(C1CCCCO1)N1CCc2ncnc(NCCO)c2CC1` (stereo unspecified), the INHIBITION is 57.89%. Consider `COc1cc(NCc2ncc[nH]2)ccc1Br`, for which the INHIBITION is 44.23%.

As to `O=C(Nc1cnn(CCN2CCOCC2)c1)c1ccccc1O`, the INHIBITION is recorded as -12.48%.

On to `CC1CCN(S(=O)(=O)c2cccn(CC(=O)NC3CCCC3)c2=O)CC1`, for which the INHIBITION worked out at -1.71%.

Regarding `CCC(NC(=O)c1cnc(N(C)C)nc1C)c1ccc(S(C)(=O)=O)cc1` (stereo unspecified), the INHIBITION is recorded as 70.81%.

Turning to `COc1cccc2ccc(CN3CCN(c4ncccn4)CC3)nc12`, the INHIBITION is listed as 38.8%. For the compound `O=C(Cc1ccsc1)N1CCC2(CCCN(CC3CCOCC3)C2)C1` (stereo unspecified), the INHIBITION is on record as 32.04%.
